# Legend:
# Experiment in all cases: PBM binding z-score (relative to random genomic background probes); higher = stronger binding; sequences stand for … in GC…GCGATTGACAGCGTAGAATGAAGG
# [1] = test system: RARb homodimer (NR concentration 270 nM)
# In short: (§1)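 The probes on custom Agilent 4×180K protein-binding microarrays were double-stranded, with 34-nt variable regions bearing direct-repeat seeds, single-nucleotide variants, half-site ablations and random human genomic background sequences. Incubation lasted 1 h with ligand-free nuclear receptor dimers in PBS pH 7.4, 2% milk, 0.02% Triton X-100, 1 mM DTT, 0.2 mg/mL BSA and 0.4 mg/ml salmon testes DNA. Antibodies against each partner (one per run) detected bound dimers, and fluorescence scans were regression-normalized. Binding z-scores take the random background probes as reference.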
# [2] = test system: RARg:RXRa (NR concentration 270 nM, RXRa partner concentration 90 nM)
# In short: as §1
# [3] = test system: RARg homodimer (NR concentration 270 nM)
# In short: as §1
# [4] = test system: RXRa DBDmut IVT, anti-RXR (DBD mutation: RXRa K156A/R161A, NR concentration 90 nM)
# In short: as §1
# [5] = test system: RXRa homodimer (NR concentration 180 nM)
# In short: as §1
# [6] = test system: THRa:RXRa (NR concentration 90 nM, RXRa partner concentration 90 nM)
# In short: as §1
# [7] = test system: THRa homodimer (NR concentration 90 nM)
# In short: as §1
# [8] = test system: VDR homodimer (NR concentration 270 nM)
# In short: as §1
sequence,measurement,setting,value
CCTGCTAGATCAATGGTCAGCTAAAGCAGCTCGC,PBM binding z-score,[1],-0.343
same,PBM binding z-score,[2],-0.647
same,PBM binding z-score,[3],-0.492
same,PBM binding z-score,[4],0.00874
same,PBM binding z-score,[5],-0.596
same,PBM binding z-score,[6],-0.908
same,PBM binding z-score,[7],-1.01
same,PBM binding z-score,[8],-0.711
ATATGTAGGTTAAGGGGCATTCAGGTTGGTTCGC,PBM binding z-score,[1],2.06
same,PBM binding z-score,[2],1.58
same,PBM binding z-score,[3],1.19
same,PBM binding z-score,[4],1.17
same,PBM binding z-score,[5],1.85
same,PBM binding z-score,[6],1.82
same,PBM binding z-score,[7],1.46
same,PBM binding z-score,[8],2.03
TCTGCTAGGTCGACGATGGTCAGCTAATCTGCTA,PBM binding z-score,[1],0.457
same,PBM binding z-score,[2],0.664
same,PBM binding z-score,[3],0.829
same,PBM binding z-score,[4],0.128
same,PBM binding z-score,[5],0.321
same,PBM binding z-score,[6],0.669
same,PBM binding z-score,[7],-0.884
same,PBM binding z-score,[8],-0.845
CGAACTAGGTCATTGACAGGACACTGAATAGTAA,PBM binding z-score,[1],2.8
same,PBM binding z-score,[2],4.6
same,PBM binding z-score,[3],3.84
same,PBM binding z-score,[4],2.58
same,PBM binding z-score,[5],2.46
same,PBM binding z-score,[6],3.03
same,PBM binding z-score,[7],1.06
same,PBM binding z-score,[8],1.18
CCTCGGACGACAACAGGAGGTCAGAGCTGCCAGA,PBM binding z-score,[1],2.97
same,PBM binding z-score,[2],1.95
same,PBM binding z-score,[3],1.99
same,PBM binding z-score,[4],-0.432
same,PBM binding z-score,[5],1.84
same,PBM binding z-score,[6],1.92
same,PBM binding z-score,[7],0.602
same,PBM binding z-score,[8],0.934
TCTTGTAGAGCAAGCAGGTTAAGAAAGCCTGAGT,PBM binding z-score,[1],-0.297
same,PBM binding z-score,[2],-0.441
same,PBM binding z-score,[3],-0.538
same,PBM binding z-score,[4],-0.187
same,PBM binding z-score,[5],-0.0799
same,PBM binding z-score,[6],-0.2
same,PBM binding z-score,[7],-1.05
same,PBM binding z-score,[8],-0.461
TCGAGTAGGTTACCAATGGGGCAGTCAGCTTTCT,PBM binding z-score,[1],0.628
same,PBM binding z-score,[2],1.29
same,PBM binding z-score,[3],0.257
same,PBM binding z-score,[4],0.0356
same,PBM binding z-score,[5],0.404
same,PBM binding z-score,[6],-0.0981
same,PBM binding z-score,[7],-1.12
same,PBM binding z-score,[8],-1.05

# Reference: the supplement of paper PMC6555819
